Measured values reported in PubChem BioAssay (EPA / NIEHS).
Records with an inconclusive call do not appear. The source made the active and inactive calls. The calls were made as follows, unless noted: active = hit-call score of the fitted dose curve at least 0.9, where 1 is the maximum; inactive = score below 0.9.

How the values were obtained:
[1] = ATG_Sox_CIS: Attagene CIS-FACTORIAL HepG2 Assay for human SRY-box transcription factor (SOX) (AID 2282960); conditions: HepG2 Attagene cis-factorial SOX reporter, mRNA; actives raise or lower the signal
Summary of the method: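 Measures mRNA induction of a SOX1-associated reporter in HepG2 after 24 h dosing. Fluorescently labelled RT-PCR fragments are separated by capillary electrophoresis, and gain or loss relative to DMSO control is fitted.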

[2] = target: Transcription factor Sp1 (Homo sapiens) (UniProt P08047); experiment: ATG_Sp1_CIS: Attagene CIS-FACTORIAL HepG2 Assay for human Specificity Protein 1 (Sp1) (AID 2282961); conditions: HepG2 Sp1 cis-reporter transcription, actives raise or lower the signal
Summary of the method: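 Cells: HepG2, transiently transfected with cis-regulated multiplexed reporters. Exposure: 24 h. Detection: reporter transcripts amplified, fluorescently labeled, restriction-digested and sized by capillary electrophoresis. Analysis: bidirectional fit relative to DMSO.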

[3] = target: Signal transducer and activator of transcription 3 (Homo sapiens) (UniProt P40763); experiment: ATG_STAT3_CIS: Attagene CIS-FACTORIAL HepG2 Assay for human Signal Transducer and Activator of Transcription 3 (STAT3) (AID 2282963); conditions: HepG2, Attagene cis-factorial STAT3 reporter transcription; actives raise or lower the signal
Summary of the method: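 Cis-factorial format: endogenous transcription factors in HepG2 drive transfected reporter units. After 24 h treatment, reporter RNA was reverse-transcribed, amplified, FAM-labelled and HpaI-digested before CE analysis; activity scored in both directions against DMSO.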

[4] = ATG_TA_CIS: Attagene CIS-FACTORIAL HepG2 Assay for human TA Basal Promoter (AID 2282964); conditions: HepG2 Attagene CIS-factorial TA basal promoter reporter; actives raise or lower the signal
Summary of the method: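 Multiplexed mRNA reporter assay, HepG2, 24 h. Reporter cDNA amplified, 6-FAM primer-extended, HpaI-cut, CE-sized; DMSO = negative control and baseline.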

[5] = ATG_TCF_b_cat_CIS: Attagene CIS-FACTORIAL HepG2 Assay for human T-Cell-Factor with beta-catenin (TCF/b-cat) (AID 2282965); conditions: HepG2 TCF/beta-catenin cis-reporter transcription, actives raise or lower the signal
Summary of the method: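 Measured: reporter mRNA in HepG2 transiently transfected with cis-promoter reporter units, 24 h after chemical addition. Fitting was bidirectional, DMSO as negative control.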

[6] = ATG_TAL_CIS: Attagene CIS-FACTORIAL HepG2 Assay for human TAL Basal Promoter (AID 2282966); conditions: HepG2 Attagene cis-factorial TAL promoter reporter; actives raise or lower the signal;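 also: background control endpoint measuring basal TAL promoter reporter mRNA not a specific factor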
Summary of the method: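 Background-control endpoint: basal TAL promoter reporter transcripts in transiently transfected HepG2, measured 24 h after dosing. Read-out by RT-PCR with fluorescent primer extension and capillary electrophoresis; gain or loss of signal fitted relative to DMSO.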

[7] = ATG_TGFb_CIS: Attagene CIS-FACTORIAL HepG2 Assay for human Transforming Growth Factor (TGF) (AID 2282967); conditions: HepG2 Attagene CIS TGFb reporter, mRNA transcription; actives raise or lower the signal
Summary of the method: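 Transcript-level reporter readout: HepG2 transfectants, 24 h exposure, RNA to cDNA, reporter-specific PCR, fluorescent primer extension, capillary sizing against ROX standards. Gain- or loss-of-signal relative to DMSO.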

[8] = target: Nuclear receptor subfamily 1 group I member 3 (Homo sapiens) (UniProt Q14994); experiment: ATG_CAR_TRANS: Attagene TRANS-FACTORIAL HepG2 Assay for human Constitutive Androstane Receptor (CAR) (AID 2282969; active = hit-call score of the fitted dose curve at least 0.9, where 1 is the maximum;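 also: activators raise reporter mRNA above DMSO so AC50 marks induction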); conditions: HepG2 Attagene TRANS-FACTORIAL CAR reporter
Summary of the method: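 Signal is reporter mRNA induction relative to DMSO, measured 24 h after dosing by RT-PCR with fluorescent primer extension and capillary electrophoresis. Human HepG2 liver cells carried transiently transfected chimeric NR-Gal4/GAL4-UAS reporter constructs.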

[9] = target: Estrogen receptor (Homo sapiens) (UniProt P03372); experiment: ATG_ERa_TRANS: Attagene TRANS-FACTORIAL HepG2 Assay for human Estrogen Receptor alpha (ERa) (AID 2282970; active = hit-call score of the fitted dose curve at least 0.9, where 1 is the maximum); conditions: HepG2 Attagene TRANS ERa GAL4 reporter, mRNA
Summary of the method: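 Reporter transcripts were measured 24 h after dosing by RT-PCR with fluorescent primer extension and capillary electrophoresis. The system is transiently transfected HepG2 expressing exogenous NR-Gal4 chimeras driving GAL4-UAS reporters; DMSO is the baseline.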

[10] = target: X-box-binding protein 1 (Homo sapiens) (UniProt P17861); experiment: ATG_Xbp1_CIS: Attagene CIS-FACTORIAL HepG2 Assay for human X-box Binding Protein 1 (XBP1) (AID 2282972); conditions: HepG2 XBP1 cis-element reporter, Attagene multiplex; actives raise or lower the signal
Summary of the method: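 Reporter transcripts were quantified by RT-PCR with fluorescent primer extension and capillary electrophoresis after 24 h chemical exposure. Cells: transiently transfected HepG2 carrying cis-regulated reporter constructs; data fitted bidirectionally relative to DMSO.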

[11] = ATG_M_19_TRANS: Attagene TRANS-FACTORIAL HepG2 Assay for M19 Transcription Factor (Internal Marker) (AID 2282974; active = hit-call score of the fitted dose curve at least 0.9, where 1 is the maximum); conditions: HepG2 Attagene TRANS-FACTORIAL M19 internal marker reporter
Summary of the method: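 Reporter mRNA induction was measured in transfected HepG2 cells 24 h after dosing. Endpoint fitted upward relative to DMSO and serves as a background control within the multiplexed TRANS panel.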

[12] = ATG_GAL4_TRANS: Attagene TRANS-FACTORIAL HepG2 Assay for GAL4 (Internal Marker) (AID 2282976; active = hit-call score of the fitted dose curve at least 0.9, where 1 is the maximum); conditions: HepG2 Attagene TRANS GAL4 internal marker reporter
Summary of the method: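 In transfected human HepG2 liver cells dosed 24 h, GAL4 reporter mRNA serves as a baseline marker. Detection by RT-PCR with fluorescent capillary electrophoresis, activity fitted upward relative to DMSO.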

[13] = target: Estrogen-related receptor gamma (Homo sapiens) (UniProt P62508); experiment: ATG_ERRg_TRANS: Attagene TRANS-FACTORIAL HepG2 Assay for human Estrogen-Related Receptor gamma (ERRg) (AID 2282977; active = hit-call score of the fitted dose curve at least 0.9, where 1 is the maximum;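 also: hits increase reporter signal over DMSO so potencies reflect activators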); conditions: HepG2 Attagene TRANS reporter, ERRg transactivation
Summary of the method: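 Exogenous NR-Gal4 chimera activity was assessed in HepG2 cells bearing transfected GAL4-UAS reporters. After 24 h dosing, total RNA underwent RT-PCR, fluorescent primer extension and HpaI digestion before capillary electrophoresis, with gain of signal scored against DMSO.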

[14] = ATG_SREBP_CIS: Attagene CIS-FACTORIAL HepG2 Assay for human Sterol Regulatory Element Binding (SREBP) (AID 2282962); conditions: HepG2 Attagene cis-factorial SREBP reporter, mRNA; actives raise or lower the signal
Summary of the method: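 Endogenous SREBP activity read as cis-element-driven reporter transcript in transiently transfected HepG2, 24 h post-dosing; quantified via RT-PCR plus capillary electrophoresis of fluorescent fragments. Gain or loss of signal fitted relative to DMSO baseline.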

[15] = target: Bile acid receptor (Homo sapiens) (UniProt Q96RI1); experiment: ATG_FXR_TRANS: Attagene TRANS-FACTORIAL HepG2 Assay for Farnesoid X Receptor (FXR) (AID 2282979; active = hit-call score of the fitted dose curve at least 0.9, where 1 is the maximum;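 also: hits raise reporter mRNA above DMSO so AC50 marks FXR activation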); conditions: HepG2 Attagene TRANS FXR-GAL4 reporter transcription
Summary of the method: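 Reporter transcripts from transfected HepG2 cells were measured 24 h after dosing, using RT-PCR with capillary electrophoresis of 6-FAM-labelled fragments. The read-out reflects activity of exogenous FXR-Gal4 chimera on GAL4-UAS units, with induction relative to DMSO.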

[16] = target: Oxysterols receptor LXR-alpha (Homo sapiens) (UniProt Q13133); experiment: ATG_LXRa_TRANS: Attagene TRANS-FACTORIAL HepG2 Assay for human Liver X Receptor alpha (LXRa) (AID 2282980; active = hit-call score of the fitted dose curve at least 0.9, where 1 is the maximum); conditions: HepG2 Attagene TRANS reporter, LXRa transactivation
Summary of the method: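 Chemical-induced reporter mRNA measured by RT-PCR with fluorescent labelling and capillary electrophoresis after 24 h dosing of transiently transfected HepG2 cells expressing exogenous NR-Gal4 chimeras; increases scored against DMSO baseline.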

[17] = ATG_VDRE_CIS: Attagene CIS-FACTORIAL HepG2 Assay for human Vitamin D Receptor Element (VDRE) (AID 2282968); conditions: HepG2 VDRE cis-reporter transcription, actives raise or lower the signal
Summary of the method: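 Measures endogenous factor activity through cis-element-driven reporter transcripts in transiently transfected HepG2. Cells are treated 24 h; reporter mRNA is quantified by RT-PCR and capillary electrophoresis; fitting is bidirectional.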

[18] = target: Steroid hormone receptor ERR1 (Homo sapiens) (UniProt P11474); experiment: ATG_ERRa_TRANS: Attagene TRANS-FACTORIAL HepG2 Assay for human Estrogen-Related Receptor alpha (ERRa) (AID 2282971; active = hit-call score of the fitted dose curve at least 0.9, where 1 is the maximum); conditions: HepG2 Attagene TRANS reporter, ERRa transactivation
Summary of the method: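 Reporter transcripts from ERRa-Gal4 chimera activity measured in transiently transfected human HepG2 cells 24 hours after dosing, using RT-PCR with 6-FAM primer extension, HpaI digestion and capillary electrophoresis; DMSO is baseline.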

[19] = target: Glucocorticoid receptor (Homo sapiens) (UniProt P04150); experiment: ATG_GR_TRANS: Attagene TRANS-FACTORIAL HepG2 Assay for human Glucocorticoid Receptor (GR) (AID 2282978; active = hit-call score of the fitted dose curve at least 0.9, where 1 is the maximum;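 also: activators score as hits since higher reporter transcript over DMSO is fitted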); conditions: HepG2 Attagene TRANS GR reporter, mRNA transcription
Summary of the method: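 Reporter transcript levels, detected by fluorescence after RT-PCR and capillary electrophoresis, served as the endpoint. HepG2 cells bearing transfected GAL4-UAS reporters responsive to NR-GAL4 chimeras were incubated with compound 24 h; DMSO defined baseline.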

Measured: AC50

Chain of Steroid hormone receptor ERR1 (Homo sapiens) (P11474 whole entry, looked up, the tested form may be a part): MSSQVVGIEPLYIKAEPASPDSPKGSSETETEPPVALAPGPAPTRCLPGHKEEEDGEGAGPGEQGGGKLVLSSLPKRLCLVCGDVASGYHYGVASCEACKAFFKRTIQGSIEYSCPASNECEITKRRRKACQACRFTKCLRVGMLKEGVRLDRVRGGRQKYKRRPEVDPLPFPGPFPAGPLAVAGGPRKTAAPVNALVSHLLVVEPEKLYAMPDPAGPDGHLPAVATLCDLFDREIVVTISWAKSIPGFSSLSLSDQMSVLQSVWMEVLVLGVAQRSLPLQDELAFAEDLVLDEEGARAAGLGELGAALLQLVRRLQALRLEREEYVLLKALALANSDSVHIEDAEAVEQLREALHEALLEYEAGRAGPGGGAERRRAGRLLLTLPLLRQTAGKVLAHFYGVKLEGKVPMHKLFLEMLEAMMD
Chain of Signal transducer and activator of transcription 3 (Homo sapiens) (P40763 whole entry, looked up): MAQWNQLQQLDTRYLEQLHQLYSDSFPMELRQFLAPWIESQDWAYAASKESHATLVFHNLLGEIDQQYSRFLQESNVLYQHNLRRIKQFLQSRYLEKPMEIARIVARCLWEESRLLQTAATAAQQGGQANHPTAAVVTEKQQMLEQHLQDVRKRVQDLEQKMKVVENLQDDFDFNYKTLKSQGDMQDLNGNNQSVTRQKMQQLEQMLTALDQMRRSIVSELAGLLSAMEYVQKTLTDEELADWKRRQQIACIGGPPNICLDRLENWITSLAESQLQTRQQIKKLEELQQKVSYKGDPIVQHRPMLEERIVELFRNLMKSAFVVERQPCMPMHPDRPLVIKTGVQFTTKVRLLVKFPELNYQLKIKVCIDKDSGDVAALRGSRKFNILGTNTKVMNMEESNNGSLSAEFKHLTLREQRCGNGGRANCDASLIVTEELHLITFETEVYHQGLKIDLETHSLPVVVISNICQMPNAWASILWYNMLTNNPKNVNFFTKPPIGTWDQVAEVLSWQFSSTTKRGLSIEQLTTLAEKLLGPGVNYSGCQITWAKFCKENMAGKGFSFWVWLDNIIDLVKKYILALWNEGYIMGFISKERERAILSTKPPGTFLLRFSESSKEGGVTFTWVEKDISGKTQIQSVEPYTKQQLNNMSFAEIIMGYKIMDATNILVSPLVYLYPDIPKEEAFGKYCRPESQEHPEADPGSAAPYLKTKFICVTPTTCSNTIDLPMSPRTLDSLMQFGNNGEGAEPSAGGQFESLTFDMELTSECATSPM
Chain of Transcription factor Sp1 (Homo sapiens) (P08047 whole entry, looked up): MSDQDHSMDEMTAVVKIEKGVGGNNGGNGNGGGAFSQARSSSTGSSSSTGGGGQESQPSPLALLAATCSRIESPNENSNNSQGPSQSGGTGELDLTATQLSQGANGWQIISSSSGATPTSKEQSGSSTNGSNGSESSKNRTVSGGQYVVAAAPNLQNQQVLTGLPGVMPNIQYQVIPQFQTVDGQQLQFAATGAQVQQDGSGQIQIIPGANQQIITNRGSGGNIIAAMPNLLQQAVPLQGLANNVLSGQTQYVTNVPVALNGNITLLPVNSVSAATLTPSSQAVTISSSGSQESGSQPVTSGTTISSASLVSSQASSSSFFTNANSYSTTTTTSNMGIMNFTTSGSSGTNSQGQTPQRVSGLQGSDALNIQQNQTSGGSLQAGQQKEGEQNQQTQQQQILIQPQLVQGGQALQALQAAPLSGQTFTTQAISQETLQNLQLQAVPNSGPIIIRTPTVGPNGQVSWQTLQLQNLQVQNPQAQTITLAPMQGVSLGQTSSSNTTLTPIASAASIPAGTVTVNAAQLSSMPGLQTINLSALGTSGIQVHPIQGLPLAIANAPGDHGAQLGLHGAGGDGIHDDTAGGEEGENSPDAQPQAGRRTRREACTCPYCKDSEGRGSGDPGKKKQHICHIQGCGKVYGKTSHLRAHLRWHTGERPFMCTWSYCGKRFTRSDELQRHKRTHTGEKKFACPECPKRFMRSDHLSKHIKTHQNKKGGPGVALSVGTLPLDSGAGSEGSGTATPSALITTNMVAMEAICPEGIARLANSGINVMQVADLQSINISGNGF
Chain of Oxysterols receptor LXR-alpha (Homo sapiens) (Q13133 whole entry, looked up, the tested form may be a part): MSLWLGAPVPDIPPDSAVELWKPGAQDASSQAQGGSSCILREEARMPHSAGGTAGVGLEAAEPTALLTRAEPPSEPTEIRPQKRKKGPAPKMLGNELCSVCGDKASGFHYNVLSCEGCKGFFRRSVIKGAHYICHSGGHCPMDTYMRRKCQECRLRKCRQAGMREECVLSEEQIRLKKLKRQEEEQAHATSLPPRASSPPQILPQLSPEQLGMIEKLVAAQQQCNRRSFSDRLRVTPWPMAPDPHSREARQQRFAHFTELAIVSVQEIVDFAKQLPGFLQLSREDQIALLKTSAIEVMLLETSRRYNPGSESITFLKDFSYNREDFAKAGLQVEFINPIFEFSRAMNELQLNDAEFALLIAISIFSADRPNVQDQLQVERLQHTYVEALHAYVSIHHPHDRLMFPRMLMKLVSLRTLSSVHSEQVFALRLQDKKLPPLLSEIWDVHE
Chain of Nuclear receptor subfamily 1 group I member 3 (Homo sapiens) (Q14994 whole entry, looked up, the tested form may be a part): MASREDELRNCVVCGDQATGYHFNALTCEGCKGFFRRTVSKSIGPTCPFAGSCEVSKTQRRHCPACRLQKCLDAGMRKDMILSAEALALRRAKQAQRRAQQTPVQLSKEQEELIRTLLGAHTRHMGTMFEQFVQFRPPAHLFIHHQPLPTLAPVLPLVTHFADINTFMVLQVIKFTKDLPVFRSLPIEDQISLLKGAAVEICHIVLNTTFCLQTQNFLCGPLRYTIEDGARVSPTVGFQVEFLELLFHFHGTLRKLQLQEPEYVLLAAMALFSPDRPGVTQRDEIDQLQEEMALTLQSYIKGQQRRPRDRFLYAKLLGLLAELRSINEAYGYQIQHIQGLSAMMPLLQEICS
Chain of Bile acid receptor (Homo sapiens) (Q96RI1 whole entry, looked up, the tested form may be a part): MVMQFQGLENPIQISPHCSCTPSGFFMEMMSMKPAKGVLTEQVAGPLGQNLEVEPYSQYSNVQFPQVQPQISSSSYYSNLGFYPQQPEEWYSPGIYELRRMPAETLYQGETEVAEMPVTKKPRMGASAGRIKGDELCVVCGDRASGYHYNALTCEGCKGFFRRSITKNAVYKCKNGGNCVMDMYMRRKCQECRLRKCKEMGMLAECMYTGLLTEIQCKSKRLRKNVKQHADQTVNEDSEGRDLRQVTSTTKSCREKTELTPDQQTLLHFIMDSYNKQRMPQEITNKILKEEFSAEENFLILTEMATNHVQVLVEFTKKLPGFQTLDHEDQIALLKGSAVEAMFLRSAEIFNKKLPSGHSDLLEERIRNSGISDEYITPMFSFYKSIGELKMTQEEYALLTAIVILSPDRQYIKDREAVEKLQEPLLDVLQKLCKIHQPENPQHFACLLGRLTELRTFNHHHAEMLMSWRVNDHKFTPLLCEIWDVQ
Chain of Estrogen receptor (Homo sapiens) (P03372 whole entry, looked up, the tested form may be a part): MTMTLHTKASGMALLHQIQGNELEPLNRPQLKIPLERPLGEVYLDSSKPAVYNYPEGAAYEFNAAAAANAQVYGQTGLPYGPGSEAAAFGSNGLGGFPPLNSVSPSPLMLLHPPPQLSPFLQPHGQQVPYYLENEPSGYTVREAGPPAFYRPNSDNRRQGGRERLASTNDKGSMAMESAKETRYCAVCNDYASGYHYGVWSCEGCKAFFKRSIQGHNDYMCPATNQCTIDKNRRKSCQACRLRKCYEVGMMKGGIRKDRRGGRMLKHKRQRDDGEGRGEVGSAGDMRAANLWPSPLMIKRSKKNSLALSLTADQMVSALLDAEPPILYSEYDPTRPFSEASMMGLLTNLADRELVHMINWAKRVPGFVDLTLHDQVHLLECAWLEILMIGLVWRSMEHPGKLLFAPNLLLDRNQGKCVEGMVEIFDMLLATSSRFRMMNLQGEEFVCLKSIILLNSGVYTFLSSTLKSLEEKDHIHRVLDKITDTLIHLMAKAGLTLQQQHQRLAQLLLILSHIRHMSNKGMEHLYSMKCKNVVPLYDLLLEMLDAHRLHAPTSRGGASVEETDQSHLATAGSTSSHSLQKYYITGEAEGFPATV
Chain of X-box-binding protein 1 (Homo sapiens) (P17861 whole entry, looked up): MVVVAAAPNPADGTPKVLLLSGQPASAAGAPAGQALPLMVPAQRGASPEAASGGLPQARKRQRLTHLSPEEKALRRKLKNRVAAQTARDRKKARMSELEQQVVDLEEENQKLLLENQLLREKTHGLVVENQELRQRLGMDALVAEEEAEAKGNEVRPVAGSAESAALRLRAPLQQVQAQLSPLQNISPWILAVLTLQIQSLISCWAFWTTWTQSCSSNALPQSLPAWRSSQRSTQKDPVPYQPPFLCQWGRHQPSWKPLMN
Chain of Estrogen-related receptor gamma (Homo sapiens) (P62508 whole entry, looked up, the tested form may be a part): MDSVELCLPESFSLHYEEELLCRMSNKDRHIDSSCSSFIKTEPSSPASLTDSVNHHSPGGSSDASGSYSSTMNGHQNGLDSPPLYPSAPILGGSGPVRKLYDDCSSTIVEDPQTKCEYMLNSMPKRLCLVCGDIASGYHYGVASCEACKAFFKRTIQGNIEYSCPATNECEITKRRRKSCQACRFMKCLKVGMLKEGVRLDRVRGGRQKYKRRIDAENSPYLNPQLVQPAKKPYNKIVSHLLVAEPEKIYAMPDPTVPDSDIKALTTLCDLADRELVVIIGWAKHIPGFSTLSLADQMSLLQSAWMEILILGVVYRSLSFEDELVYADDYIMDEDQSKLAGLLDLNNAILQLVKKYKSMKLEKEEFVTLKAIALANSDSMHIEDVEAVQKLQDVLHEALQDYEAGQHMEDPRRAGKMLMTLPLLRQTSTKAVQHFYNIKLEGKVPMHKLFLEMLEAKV

CCC(C)(C#N)N=NC(C)(C#N)CC (stereo unspecified)
not listed: [14] | [15] | [16] | [17] | [18] | [19]
inactive: all other assays above

CCCCOC(C)=O
not listed: [4] | [5] | [8] | [10] | [13] | [17] | [18] | [19]
inactive: all other assays above

COCCl
not listed: [8] | [9] | [13] | [14] | [15] | [19]
inactive: all other assays above

C=CC(=O)[O][Sn]([CH2]CCC)([CH2]CCC)[CH2]CCC
active: [1] 670 nM | [2] 504 nM | [14] 189 nM | [3] 657 nM | [7] 367 nM | [17] 266 nM | [10] 412 nM
inactive: [6] | [18] | [11] | [19] | [15] | [16]

CC(C)(C1CCC(O)CC1)C1CCC(O)CC1 (stereo unspecified)
active: [9] 11200 nM
not listed: [11] | [12] | [13] | [14] | [15] | [18] | [19]
inactive: all other assays above

Nc1ccc(Br)cc1
not listed: [8] | [13] | [14] | [17] | [18] | [19]
inactive: all other assays above

O=NN1CCCCCCC1
not listed: [2] | [10] | [11] | [13] | [16] | [17] | [18] | [19]
inactive: all other assays above

CCOP(=S)(OCC)SCS(=O)(=O)C(C)(C)C
active: [16] 34100 nM
not listed: [2] | [10] | [11] | [13] | [14] | [18] | [19]
inactive: all other assays above

Oc1ccc(Cc2ccc(O)cc2)cc1
active: [9] 842 nM
inactive: [1] | [2] | [3] | [5] | [6] | [7] | [10] | [19] | [16]

COCC(=O)N(c1c(C)cccc1C)[C@H](C)C(=O)OC
not listed: [2] | [9] | [10] | [12] | [15] | [19]
inactive: all other assays above
